Experimental data as given in PubChem BioAssay (NCATS).
Results filed as inconclusive are left out. The source made the active and inactive calls. Unless noted, calls follow the shape of the dose curve; as a rule, active = well fitted curve in the direction sought with a large enough effect; inconclusive = small, poorly fitted or top-dose-only effect, or another doubt; inactive = no such curve, though single readings can be large; an effect the other way counts as inactive or inconclusive.

How the values were obtained:
[1] = molecular target: Lysosomal acid glucosylceramidase (Homo sapiens) (UniProt P04062); assay: Glucocerebrosidase-p2 (AID 348; in the data active = potency below about 10 µM; also: potency is read from the fitted curve at half-maximal effect); settings: purified GBA, blue fluorogenic substrate, 40 min
Lysosomal acid glucosylceramidase (Homo sapiens), sequence (P04062 whole entry, looked up): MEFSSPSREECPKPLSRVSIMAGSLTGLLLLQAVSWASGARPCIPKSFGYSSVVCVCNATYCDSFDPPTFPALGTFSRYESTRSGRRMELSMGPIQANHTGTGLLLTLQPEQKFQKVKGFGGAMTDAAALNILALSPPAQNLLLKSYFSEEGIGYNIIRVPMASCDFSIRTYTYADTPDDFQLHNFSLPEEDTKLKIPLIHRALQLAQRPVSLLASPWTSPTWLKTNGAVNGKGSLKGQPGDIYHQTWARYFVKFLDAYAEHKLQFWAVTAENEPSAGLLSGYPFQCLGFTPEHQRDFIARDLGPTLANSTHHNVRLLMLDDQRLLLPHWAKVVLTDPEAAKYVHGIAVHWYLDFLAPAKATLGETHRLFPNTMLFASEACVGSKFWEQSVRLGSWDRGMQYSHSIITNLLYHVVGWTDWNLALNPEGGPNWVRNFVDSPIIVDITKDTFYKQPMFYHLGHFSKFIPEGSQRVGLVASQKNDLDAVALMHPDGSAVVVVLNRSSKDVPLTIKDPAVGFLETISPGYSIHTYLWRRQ
How it was run: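 Compounds titrated from 0.6 nM upwards against 0.2 nM enzyme in pH 5.9 citric acid/KH2PO4, taurocholate, tween-20; blue fluorogenic substrate 80 uM, 40 min room temperature, stopped and read Ex 365/Em 440 for AC50.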

[2] = AP1 Signaling Pathway (AID 357; active = well fitted curve in either direction with a large enough effect, not every such curve was filed as active; also: % is scaled to controls: 0 for no effect and ±100 for the full control effect); settings: ME-180 AP-1-bla reporter, EGF-induced, beta-lactamase ratio, 5 h; at 7.69 µM (top of the series) unless noted
How it was run: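 Titration-series screen for positive or negative modulators of EC50 EGF-induced signaling in ME-180 cells carrying an AP-1-driven beta-lactamase reporter. After 5 hours at 37 degrees Celsius, CCF4 460nm/530nm emission ratio gave %Activity; AC50 values derived.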

[3] = Stat Signaling Pathway (AID 446; active = well fitted curve in either direction with a large enough effect, not every such curve was filed as active;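 also: ME-180 cervical cancer cells given 40 pM IL-6 alongside compound; SIE-controlled beta-lactamase reporter measured as 460/530 nm FRET emission ratio; % is scaled to controls: 0 for no effect and ±100 for the full control effect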); settings: ME-180 SIE beta-lactamase reporter, IL-6 stimulated, 5 h; at 7.69 µM (top of the series) unless noted
How it was run: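 ME-180 SIE-bla cells; overnight plating; cpd + IL-6 40 pM, 5 h, 37 C; LiveBLAzer 2.5 h RT; 460/530 nm emission ratio. Normalized to 300 pM IL-6 and 125 nM JAK inhibitor controls.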

[4] = molecular target: Glucocorticoid receptor (Homo sapiens) (UniProt P04150); assay: GR-GFP Redistribution (AID 450;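 active = compounds whose dose series gives a full or clear partial fitted curve of increased nuclear translocation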; also: potency is read from the fitted curve at half-maximal effect); settings: U2OS GR-GFP nuclear translocation, laser cytometry, 2 h
Glucocorticoid receptor (Homo sapiens), sequence (P04150 whole entry, looked up, the tested form may be a part): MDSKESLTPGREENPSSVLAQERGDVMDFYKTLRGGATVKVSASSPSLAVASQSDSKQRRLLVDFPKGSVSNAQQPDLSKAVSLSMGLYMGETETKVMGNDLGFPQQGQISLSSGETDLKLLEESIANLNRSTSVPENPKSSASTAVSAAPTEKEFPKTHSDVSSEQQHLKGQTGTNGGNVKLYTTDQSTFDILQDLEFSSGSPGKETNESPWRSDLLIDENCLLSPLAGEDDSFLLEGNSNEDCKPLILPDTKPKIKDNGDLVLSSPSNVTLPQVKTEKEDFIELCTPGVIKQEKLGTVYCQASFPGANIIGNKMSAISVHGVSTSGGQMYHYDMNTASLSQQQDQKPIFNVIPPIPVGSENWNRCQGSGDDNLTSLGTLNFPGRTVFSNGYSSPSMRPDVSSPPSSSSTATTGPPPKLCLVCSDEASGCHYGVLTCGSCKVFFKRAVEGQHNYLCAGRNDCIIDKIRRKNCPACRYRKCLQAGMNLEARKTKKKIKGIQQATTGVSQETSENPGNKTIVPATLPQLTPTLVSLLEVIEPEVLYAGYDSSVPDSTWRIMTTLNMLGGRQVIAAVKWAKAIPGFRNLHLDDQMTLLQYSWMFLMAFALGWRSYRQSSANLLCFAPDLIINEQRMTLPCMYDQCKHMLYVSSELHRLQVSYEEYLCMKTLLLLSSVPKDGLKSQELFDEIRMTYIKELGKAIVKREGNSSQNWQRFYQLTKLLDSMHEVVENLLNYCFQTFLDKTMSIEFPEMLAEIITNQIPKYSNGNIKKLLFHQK

[5] = molecular target: Glucocorticoid receptor (Homo sapiens) (UniProt P04150); assay: GR-EFC Redistribution (AID 451; calls by dose curve; also: potency is read from the fitted curve at half-maximal effect); settings: CHO-K1 GR-EFC translocation, beta-gal luminescence, 2 h
How it was run: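 CHO-K1 cells stably expressing nuclear-localized β-gal enzyme acceptor and GR fused C-terminally to the enzyme donor fragment; ligand-driven nuclear translocation restores β-gal by complementation. Compounds titrated up to 46 uM final, 2 h at 37 °C; luminescence read.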

[6] = molecular target: Mitogen-activated protein kinase 10 (Mus musculus) (UniProt Q61831); assay: JNK3 AlphaScreen Assay (AID 530; active = well fitted curve in either direction with a large enough effect, not every such curve was filed as active;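 also: kinase came from lysate of stimulated human HepG2 cells; signal reports phosphorylation of biotinylated GST-cJun 1-79 at Ser73 with 10 µM ATP; % is scaled to controls: 0 for no effect and ±100 for the full control effect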); settings: JNK3 lysate, c-Jun phosphorylation; series mostly up to 57.1 µM
How it was run: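 Inhibitors reduce antibody binding to phosphorylated biotin-cJun, lowering AlphaScreen luminescence. Lysates from HepG2 cells pre-activated by IL-1beta plus TNF-alpha supplied JNK3; compounds were titrated.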

[7] = molecular target: 3',5'-cyclic-AMP phosphodiesterase 4B (Homo sapiens) (UniProt Q07343); assay: qHTS Assay for Inhibitors of PDE-IV (AID 607; active = well fitted activation curve with a large enough effect in the main read-out, with a control signal flat, not every such curve was filed as active; also: % of control where 0% means no effect); settings: HEK293 ACTOne CNG channel cells, membrane potential fluorescence; series mostly up to 22.9 µM
3',5'-cyclic-AMP phosphodiesterase 4B (Homo sapiens), sequence (Q07343 whole entry, looked up): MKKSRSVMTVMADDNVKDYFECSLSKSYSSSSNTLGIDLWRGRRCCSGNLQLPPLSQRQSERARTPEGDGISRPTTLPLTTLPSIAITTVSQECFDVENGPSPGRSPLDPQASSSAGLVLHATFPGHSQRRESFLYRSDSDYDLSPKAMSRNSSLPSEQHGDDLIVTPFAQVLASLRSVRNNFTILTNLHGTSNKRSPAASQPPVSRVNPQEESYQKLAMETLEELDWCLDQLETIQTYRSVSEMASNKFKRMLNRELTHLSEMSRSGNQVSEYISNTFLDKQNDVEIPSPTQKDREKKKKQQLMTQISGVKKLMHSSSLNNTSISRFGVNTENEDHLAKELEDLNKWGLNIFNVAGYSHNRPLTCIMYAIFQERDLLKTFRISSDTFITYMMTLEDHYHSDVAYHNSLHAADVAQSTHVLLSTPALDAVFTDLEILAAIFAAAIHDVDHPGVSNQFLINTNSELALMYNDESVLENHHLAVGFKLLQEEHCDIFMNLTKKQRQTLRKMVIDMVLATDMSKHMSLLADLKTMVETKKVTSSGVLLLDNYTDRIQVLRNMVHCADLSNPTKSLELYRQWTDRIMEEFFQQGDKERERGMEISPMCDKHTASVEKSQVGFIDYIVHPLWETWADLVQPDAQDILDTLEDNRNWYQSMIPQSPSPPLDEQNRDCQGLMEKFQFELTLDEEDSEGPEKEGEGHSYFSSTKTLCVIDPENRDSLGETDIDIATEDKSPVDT
How it was run: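 ACTOne HEK293 cells carry a modified cAMP-gated CNG channel and express endogenous PDE4; plated 1000 cells/well, compounds up to 22.9 uM final. Membrane-potential dye fluorescence (ex 535/em 590) was read; parental cells received 10 uM forskolin + 100 uM RO 20-1724.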

[8] = molecular target: Cytochrome P450 3A4 (Homo sapiens) (UniProt P08684); assay: qHTS Assay for Inhibitors and Substrates of Cytochrome P450 3A4 (AID 884); settings: recombinant CYP3A4, Luciferin-PPXE luminescence; series mostly up to 57.1 µM; also: potency is read from the fitted curve at half-maximal effect; nearly all actives have a fitted effect of over 50% in size
Cytochrome P450 3A4 (Homo sapiens), sequence (P08684 whole entry, looked up): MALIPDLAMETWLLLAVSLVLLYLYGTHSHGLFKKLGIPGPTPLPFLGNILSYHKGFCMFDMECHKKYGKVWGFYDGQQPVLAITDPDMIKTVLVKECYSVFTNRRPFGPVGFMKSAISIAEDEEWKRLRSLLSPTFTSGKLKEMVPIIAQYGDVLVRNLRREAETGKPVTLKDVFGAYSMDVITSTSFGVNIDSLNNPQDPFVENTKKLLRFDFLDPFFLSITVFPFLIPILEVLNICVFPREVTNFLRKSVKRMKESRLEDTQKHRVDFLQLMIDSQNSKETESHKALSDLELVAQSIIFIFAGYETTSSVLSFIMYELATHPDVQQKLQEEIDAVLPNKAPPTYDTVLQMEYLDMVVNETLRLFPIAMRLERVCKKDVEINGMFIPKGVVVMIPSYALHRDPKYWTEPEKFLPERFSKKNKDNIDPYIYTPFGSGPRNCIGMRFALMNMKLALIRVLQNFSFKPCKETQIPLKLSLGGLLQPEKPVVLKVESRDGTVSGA
How it was run: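 20 nM human CYP3A4 with 25 uM Luciferin-PPXE (at KM) in 200 mM KPO4, preincubated 10 min with compound; NADPH regeneration started a 60 min RT reaction. Luciferin detected by luminescence, normalized to 57 uM ketoconazole as full inhibition.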

[9] = molecular target: Cytochrome P450 3A4 (Homo sapiens) (UniProt P08684); assay: qHTS Assay for Activators of Cytochrome P450 3A4 (AID 885); settings: recombinant CYP3A4, Luciferin-PPXE luminescence, 60 min; series mostly up to 57.1 µM; also: nearly all actives have a fitted effect of over 65% in size
How it was run: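 20nM CYP3A4 + 25uM Luciferin-PPXE (=KM), 200mM KPO4; cpd 10 min RT; NADPH regen, 60 min RT; stop w/ detection buffer, 20 min; luminescence. Normalized to 57 uM ketoconazole.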

[10] = qHTS Assay for Lipid Storage Modulators (AID 1519; calls by dose curve); settings: Drosophila S3 cells, BODIPY lipid droplet/cell ratio, laser cytometry, cells loaded with oleic acid; for activity change, negative = inhibition: at 57.5 µM (top of the series)
How it was run: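 Cells seeded at 5,000 per well were treated with compounds over a concentration series and loaded with oleic acid (400 uM, as added). Lipid droplet fluorescence (488 nm excitation, 500-530 nm channel) was read by laser-scanning cytometry and normalized to 20 uM Triacsin C.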

[11] = molecular target: Dual specificity protein kinase CLK4 (Homo sapiens) (UniProt Q9HAZ1); assay: qHTS Assay for Inhibitors of CDC-like Kinase 4 (Kinase-Glo Assay) (AID 1770); settings: recombinant Clk4, Kinase-Glo ATP depletion luminescence; series mostly up to 66.7 µM; also: % is scaled to controls: 0 for no effect and ±100 for the full control effect; nearly all actives have a fitted effect of over 65% in size
Dual specificity protein kinase CLK4 (Homo sapiens), sequence (Q9HAZ1 whole entry, looked up): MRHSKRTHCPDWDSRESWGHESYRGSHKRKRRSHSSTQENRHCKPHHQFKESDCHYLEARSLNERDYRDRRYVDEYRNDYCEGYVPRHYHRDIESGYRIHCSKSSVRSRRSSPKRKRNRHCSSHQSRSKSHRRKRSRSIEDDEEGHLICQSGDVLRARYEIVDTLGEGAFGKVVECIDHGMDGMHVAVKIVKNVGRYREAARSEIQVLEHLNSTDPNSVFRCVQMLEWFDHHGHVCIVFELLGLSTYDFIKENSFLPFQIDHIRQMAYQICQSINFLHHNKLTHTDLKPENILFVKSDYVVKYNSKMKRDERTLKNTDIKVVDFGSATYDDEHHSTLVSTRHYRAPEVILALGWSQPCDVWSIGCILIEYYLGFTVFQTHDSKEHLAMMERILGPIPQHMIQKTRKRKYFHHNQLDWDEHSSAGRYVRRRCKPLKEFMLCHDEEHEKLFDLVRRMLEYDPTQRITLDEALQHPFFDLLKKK
How it was run: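 Luminescent ATP-depletion read-out (Kinase-Glo) after 4.5 h room-temperature reaction of Clk4 (25 nM final) with RS peptide (100 uM) and ATP (1 uM), pH 7.5 Tris buffer with MgCl2 and DTT.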

[12] = molecular target: Dual specificity protein kinase CLK4 (Homo sapiens) (UniProt Q9HAZ1); assay: qHTS Assay for Inhibitors of CDC-like Kinase 4 (ADP-Glo Assay) (AID 1771); settings: recombinant CLK4, ADP-Glo luminescence; series mostly up to 80 µM; also: % is scaled to controls: 0 for no effect and ±100 for the full control effect; nearly all actives have a fitted effect of over 70% in size
How it was run: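 Luminescence from ADP-Glo reports ADP produced by 25 nM Clk4 acting on 100 uM RS repeat peptide with 1 uM ATP over 1 hr at room temperature; residual ATP is depleted before ADP is converted to ATP for detection.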

[13] = molecular target: Dual specificity protein kinase CLK4 (Homo sapiens) (UniProt Q9HAZ1); assay: qHTS Assay for Inhibitors of CDC-like Kinase 4 (ADP-FP Assay) (AID 1795); settings: Transcreener ADP fluorescence polarization; series mostly up to 50 µM;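 also: recombinant human CLK4 phosphorylating RS repeat peptide at 1 µM ATP; % is scaled to controls: 0 for no effect and ±100 for the full control effect; nearly all actives have a fitted effect of over 60% in size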
How it was run: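 Kinase activity was measured as ADP production using Transcreener orange tracer (4 nM) and ADP antibody (1 ug/mL) fluorescence polarization, with ADP calculated from a calibration curve. The 1 h reaction contained 6.25 nM Clk4, 1 uM ATP and 100 uM RS peptide at pH 7.5 with Mg2+.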

[14] = molecular target: Ubiquitin carboxyl-terminal hydrolase 1 (Homo sapiens) (UniProt O94782); assay: Inhibitors of USP1/UAF1: Pilot qHTS (AID 504865); settings: purified USP1/UAF1, Ub-rhodamine cleavage fluorescence; series mostly up to 54.9 µM;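 also: rhodamine fluorescence freed from ubiquitin-rhodamine substrate followed over time; top concentration of the series differs between compounds; % is scaled to controls: 0 for no effect and ±100 for the full control effect; nearly all actives have a fitted effect of over 35% in size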
Ubiquitin carboxyl-terminal hydrolase 1 (Homo sapiens), sequence (O94782 whole entry, looked up): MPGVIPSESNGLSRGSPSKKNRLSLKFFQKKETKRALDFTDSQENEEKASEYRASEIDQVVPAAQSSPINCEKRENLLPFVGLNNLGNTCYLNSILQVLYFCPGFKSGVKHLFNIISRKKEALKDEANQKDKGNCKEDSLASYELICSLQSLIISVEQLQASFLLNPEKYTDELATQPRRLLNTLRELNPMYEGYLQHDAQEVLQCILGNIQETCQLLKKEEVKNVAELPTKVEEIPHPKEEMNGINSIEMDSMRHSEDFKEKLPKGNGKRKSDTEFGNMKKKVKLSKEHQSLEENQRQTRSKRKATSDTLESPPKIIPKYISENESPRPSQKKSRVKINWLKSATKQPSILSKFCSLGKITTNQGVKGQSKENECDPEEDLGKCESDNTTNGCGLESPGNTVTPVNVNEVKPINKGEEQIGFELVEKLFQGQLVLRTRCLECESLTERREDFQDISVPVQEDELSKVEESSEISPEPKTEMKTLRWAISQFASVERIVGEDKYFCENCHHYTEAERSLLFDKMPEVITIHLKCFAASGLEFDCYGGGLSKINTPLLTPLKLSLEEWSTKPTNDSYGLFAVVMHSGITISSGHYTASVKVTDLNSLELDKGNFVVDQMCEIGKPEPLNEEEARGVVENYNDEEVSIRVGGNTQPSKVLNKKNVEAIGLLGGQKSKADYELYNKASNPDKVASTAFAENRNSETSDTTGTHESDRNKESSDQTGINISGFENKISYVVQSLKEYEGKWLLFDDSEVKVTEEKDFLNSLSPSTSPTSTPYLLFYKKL
How it was run: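 Deubiquitinase activity followed as kinetic rhodamine fluorescence release from 150 nM Ub-Rho. 1 nM USP1/UAF1 with compound, after 15 min room-temperature preincubation, in HEPES pH 7.8 buffer containing TCEP, EDTA, BSA and Tween-20.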

[15] = Counterscreen qHTS for small molecule stabilizers of the endoplasmic reticulum resident proteome: GLuc-NoTag assay (AID 1508627); settings: Gaussia luciferase NoTag secretion counterscreen, luminescence, thapsigargin 100 nM for final 4 h; series mostly up to 76.4 µM;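 also: SH-SY5Y cells given compound then 100 nM thapsigargin to empty ER calcium; 0% = thapsigargin alone and -100% = DMSO vehicle control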
How it was run: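 SH-SY5Y cells stably expressing constitutively secreted GLuc (no SERCaMP tag) were pre-incubated 5 h, treated with compound for 19 h, then 100 nM thapsigargin for 4 h at 37C; medium GLuc read by coelenterazine luminescence.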

[16] = NFAT Signaling Pathway (AID 444; active = well fitted curve in either direction with a large enough effect, not every such curve was filed as active;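 also: carbachol stimulus at about its EC50 of 1 µM final; % is scaled to controls: 0 for no effect and ±100 for the full control effect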); settings: Jurkat NFAT-bla M1, carbachol, beta-lactamase ratio, 5 h; at 7.69 µM (top of the series) unless noted
How it was run: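 Jurkat cells carrying an NFAT-driven β-lactamase reporter and co-transfected muscarinic M1 receptor were treated with compound plus carbachol (1 uM final, an EC50 level) for 5 h at 37 °C. CCF4 loading followed for 1 h at RT; 460/530 nm ratio gave %activity.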

[17] = Cell Viability qHTS for small molecule stabilizers of the endoplasmic reticulum resident proteome (AID 1508629); settings: cell viability counter-screen, 100 nM thapsigargin for final 4 h
[18] = molecular target: Cytochrome P450 1A2 (Homo sapiens) (UniProt P05177); assay: p450-cyp1a2 (AID 410; calls by dose curve; also: potency is read from the fitted curve at half-maximal effect); settings: recombinant CYP1A2, luciferin-ME demethylation, luminescence; series mostly up to 57 µM
Cytochrome P450 1A2 (Homo sapiens), sequence (P05177 whole entry, looked up): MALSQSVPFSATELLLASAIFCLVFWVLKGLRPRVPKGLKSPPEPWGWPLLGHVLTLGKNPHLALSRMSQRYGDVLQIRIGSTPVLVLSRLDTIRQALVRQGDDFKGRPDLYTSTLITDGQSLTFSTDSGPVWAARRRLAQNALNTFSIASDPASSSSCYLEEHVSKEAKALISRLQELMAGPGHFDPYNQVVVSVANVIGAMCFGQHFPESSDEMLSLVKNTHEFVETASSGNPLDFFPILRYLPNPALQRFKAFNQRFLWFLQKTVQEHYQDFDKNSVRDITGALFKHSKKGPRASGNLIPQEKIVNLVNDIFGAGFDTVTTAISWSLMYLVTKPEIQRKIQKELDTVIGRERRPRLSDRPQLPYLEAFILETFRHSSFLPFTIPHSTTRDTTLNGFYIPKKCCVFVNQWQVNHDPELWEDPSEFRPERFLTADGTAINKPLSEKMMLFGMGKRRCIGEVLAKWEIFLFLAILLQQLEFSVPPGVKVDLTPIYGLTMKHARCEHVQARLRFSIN
How it was run: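 Luminescent readout of luciferin formed from Luciferin-ME by human CYP1A2; data normalized against complete inhibition by 57 uM furafylline. Enzyme 20nM, substrate 100uM at Km, 100mM KPO4 buffer, 60 min reaction at room temperature.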

[19] = Confirmatory qHTS for small molecule stabilizers of the endoplasmic reticulum resident proteome: Secreted ER Calcium Modulated Protein (SERCaMP) assay (AID 1508628); settings: SERCaMP secreted luciferase ER calcium/proteostasis reporter; series mostly up to 76.3 µM; also: nearly all actives have a fitted effect of over 40% in size; also: potency is read from the fitted curve at half-maximal effect
How it was run: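 SH-SY5Y cells stably expressing GLuc-SERCaMP, treated 16 h with compound (primary 1.53, 7.67, 38.3 uM; confirmation 11 concentrations, up to 76.6 uM), then 100 nM thapsigargin for 4 h. Secreted Gaussia luciferase in medium read by coelenterazine luminescence.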

[20] = molecular target: Cytochrome P450 2C9 (Homo sapiens) (UniProt P11712); assay: qHTS Assay for Inhibitors and Substrates of Cytochrome P450 2C9 (AID 883); settings: recombinant CYP2C9, luciferin-H luminescence, 60 min; series mostly up to 57.1 µM; also: potency is read from the fitted curve at half-maximal effect; nearly all actives have a fitted effect of over 60% in size
Cytochrome P450 2C9 (Homo sapiens), sequence (P11712 whole entry, looked up): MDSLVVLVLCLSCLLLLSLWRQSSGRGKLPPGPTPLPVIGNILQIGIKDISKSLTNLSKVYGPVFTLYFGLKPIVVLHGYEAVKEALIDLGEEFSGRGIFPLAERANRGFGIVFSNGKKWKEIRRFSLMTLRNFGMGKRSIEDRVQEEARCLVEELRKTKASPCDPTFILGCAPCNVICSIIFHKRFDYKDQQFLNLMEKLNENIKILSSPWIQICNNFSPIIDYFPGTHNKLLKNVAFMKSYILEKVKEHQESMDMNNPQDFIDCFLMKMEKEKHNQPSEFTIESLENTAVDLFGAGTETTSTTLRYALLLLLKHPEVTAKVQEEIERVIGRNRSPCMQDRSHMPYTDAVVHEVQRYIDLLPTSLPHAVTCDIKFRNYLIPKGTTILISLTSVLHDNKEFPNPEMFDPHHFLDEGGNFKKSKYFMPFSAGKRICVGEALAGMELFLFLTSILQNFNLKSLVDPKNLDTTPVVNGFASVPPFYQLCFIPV
How it was run: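 CYP2C9 deoxyluciferin hydroxylation, 37C, 60 min with NADPH regeneration; 10nM enzyme, 100uM Luciferin-H (KM). Glo detection reagent stopped reaction; luminescence normalized to sulphaphenazole (57uM) full inhibition.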

[21] = qHTS Assay for Identification of Small Molecule Agonists for Hypoxia Response Element Signaling Pathway (AID 914; active = well fitted activation curve with a large enough effect in the signal ratio, with a control signal flat, not every such curve was filed as active; the % refers to the signal ratio; also: potency is read from the fitted curve at half-maximal effect); settings: ME-180 (cervical carcinoma) HRE-bla reporter, beta-lactamase ratio, CoCl2, 17 h; activation: stronger effect = higher value
How it was run: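 AC50 values come from titration-series %Activity, taken as the 460/530nm ratio of CCF4 fluorescence (excitation 405nm). CellSensor HRE-bla ME-180 cells were treated 17 hours at 37 C with compound plus an EC50 level of CoCl2.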

[22] = measured here: cell count channel max response
[23] = measured here: lipid channel max response

O=c1cnc2cnc(N3CCNCC3)nc2n1Cc1ccc(F)cc1
28.6%: max response [10, 23]
inactive: Potency [1] > 11.4 µM | activity change, negative = inhibition [2] -15.8% | activity, negative = inhibition [3] -2.57% | Potency [4] > 9.22 µM | Potency [5] > 46 µM | outcome [6] | Potency [7] | Potency [9] | activity change, negative = inhibition [10] 7.02% | Potency [11] | Potency [12] | Potency [13] | Potency [14] | Potency [15]
22.7%: max response [10, 22]
active: Potency [8] 7.94 µM

Cn1c(=O)c(CCc2ccccc2)nc2cnc(OCc3ccccc3)nc21
13.9%: max response [10, 22]
inactive: activity change, negative = inhibition [2] -26% | activity change, negative = inhibition [16] -3.3% | activity, negative = inhibition [3] -13% | Potency [4] > 9.22 µM | Potency [5] > 46 µM | Potency [7] | activity change, negative = inhibition [10] 2.86% | Potency [11] | Potency [13] | Potency [14] | Potency [15] | max response [17] -14.7%
15.4%: max response [10, 23]

COCCn1c(=O)c(-c2ccc(Cl)cc2)nc2cnc(OC)nc21
active: Potency [18] 0.398 µM | Potency [8] 7.94 µM
inactive: Potency [1] > 11.4 µM | activity change, negative = inhibition [2] 5.96% | activity change, negative = inhibition [16] 0.766% | activity, negative = inhibition [3] -10.9% | Potency [4] > 9.22 µM | Potency [5] > 46 µM | outcome [6] | Potency [7] | Potency [9] | Potency [15] | Potency [19]

CN1CCN(c2ncc3nc(-c4cc(F)cc(F)c4)c(=O)n(-c4ccccc4)c3n2)CC1
inactive: Potency [1] > 11.4 µM | Potency [4] > 9.22 µM | Potency [5] > 46 µM | outcome [6] | activity change, negative = inhibition [10] 2.22% | Potency [15] | Potency [19]
14.9%: max response [10, 23]
13.7%: max response [10, 22]

COc1ccc(Oc2ncc3nc(-c4cccs4)c(=O)n(CCC#N)c3n2)cc1
inactive: Potency [1] > 11.4 µM | activity change, negative = inhibition [2] -1.5% | activity change, negative = inhibition [16] -5.68% | activity, negative = inhibition [3] -11.5% | Potency [4] > 9.22 µM | Potency [5] > 46 µM | outcome [6] | Potency [7] | activity change, negative = inhibition [10] 2.6% | Potency [11] | Potency [12] | Potency [13] | Potency [14] | Potency [15] | max response [17] 18.3%
10.8%: max response [10, 22] | max response [10, 23]

O=c1c(-c2ccccc2)nc2cnc(N3CCNCC3)nc2n1C1CC1
active: Potency [18] 3.98 µM | Potency [20] 0.158 µM | Potency [21] 3.16 µM | Potency [19] 39.8 µM
42.5%: max response [10, 23]
inactive: Potency [1] > 11.4 µM | activity change, negative = inhibition [2] 27.1% | activity change, negative = inhibition [16] 100% | Potency [4] > 9.22 µM | Potency [5] > 46 µM | outcome [6] | Potency [7] | Potency [9] | activity change, negative = inhibition [10] 5.31% | Potency [15]
32.7%: max response [10, 22]
